Laboratory results from PubChem BioAssay.
Active and inactive are the calls of the source.

Assays:
[1] = compound effects on lung adenocarcinoma cell viability – A549, calcein-AM fluorescence, 48 h, basal, profiling panel (AID 1162); conditions: higher = more signal
[2] = compound effects on differentiated 3T3-L1 adipocyte viability – cell-based, 3T3-L1 adipocytes, calcein-AM fluorescence, 48 h, basal, profiling panel (AID 1163); conditions: 3T3-L1 adipocytes viability, higher = more signal
[3] = compound effects on hepatocellular carcinoma cell viability – HepG2, calcein-AM fluorescence, 48 h, basal, profiling panel (AID 1164); conditions: higher = more signal
[4] = compound effects on multiple myeloma cell viability – MM1S, calcein-AM fluorescence, 48 h, basal, profiling panel (AID 1165); conditions: higher = more signal
[5] = calcein-AM signal in unstimulated myeloma cells – cell-based, calcein-AM fluorescence, 48 h, PK04 Diversity Set, profiling panel (AID 1166); conditions: RPMI8226 myeloma viability, higher = more signal;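 also: cells grown under basal conditions without added stimulus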
[6] = JC-1 mitochondrial signal, unstimulated HepG2 cells – cell-based, JC-1 fluorescence, 24 h, 100 nL compound, profiling panel (AID 1167); conditions: HepG2 mitochondrial potential, higher = more signal
[7] = JC-1 mitochondrial signal, unstimulated adipocytes – cell-based, JC-1 fluorescence, 3T3-L1 adipocytes, 24 h, 100 nL compound, profiling panel (AID 1168); conditions: JC-1 mitochondrial fluorescence, higher = more signal, called active from +8 up or from −8 down
[8] = JC-1 mitochondrial signal, unstimulated myeloma cells – cell-based, JC-1 fluorescence, RPMI8226, 24 h, 100 nL compound, profiling panel (AID 1169); conditions: JC-1 mitochondrial potential fluorescence, higher = more signal
[9] = JC-1 mitochondrial signal, unstimulated MM1S myeloma – cell-based, JC-1 fluorescence, 24 h, 100 nL compound, profiling panel (AID 1170); conditions: MM1S mitochondrial potential, higher = more signal
[10] = resazurin metabolic signal in A549 cells – cell-based, resazurin fluorescence, 24 h, PK04 Diversity Set, profiling panel (AID 1171); conditions: A549 viability, higher = more signal, called active from +8 up or from −8 down
Also: test concentration not given here.

Compound	z-score [1]	z-score [2]	z-score [3]	z-score [4]	z-score [5]	z-score [6]	z-score [7]	z-score [8]	z-score [9]	z-score [10]
N#Cc1ccc(NN2C(C(O)C3CC=CCC3)C=CC3C(=O)N(c4ccccc4)C(=O)C32)cc1 (stereo not given)	-0.726	-0.613	0.921	-0.318	-0.265	-0.795	-1.14 (inactive)	0.418	-0.508	-0.997 (inactive)
COCC(=C=CC[C@H](O)c1ccccc1OCCO)C[C@H](O)COCc1ccccc1	0.428	0.152	0.024	-2.02	-0.311	1.37	-0.437 (inactive)	-0.138	-0.382	0.857 (inactive)
COCCOC(=O)N1C(=O)[C@@]2(c3ccccc31)[C@H](c1ccc(O)cc1)N1[C@H](c3ccccc3)[C@H](c3ccccc3)OC(=O)[C@H]1[C@@H]2C(=O)N1CCCCCCC1	-0.438	-0.688	0.313	-0.474	-1.26	-1.25	-1.07 (inactive)	0.167	0.584	-0.257 (inactive)
COC(=O)[C@@]1(Cc2ccc(F)cc2)[C@H]2c3cc(C(=O)N4CCCC4)n(Cc4cc(F)cc5c4OCOC5)c3C[C@H]2CN1C(=O)c1ccccc1	-1.14	0.364	-1.02	-1.54	-1.55	3.05	-0.484 (inactive)	-0.512	-0.744	-1.02 (inactive)
COCCOC(=O)N1C(=O)[C@@]2(c3cc(C#CCCO)ccc31)[C@H](c1ccc(OCCO)cc1)N1[C@H](c3ccccc3)[C@H](c3ccccc3)OC(=O)[C@H]1[C@@H]2C(=O)N1CCCCCCC1	0.139	0.005	-0.584	-0.993	-1.03	-0.437	-2.09 (inactive)	0.309	-0.958	-0.232 (inactive)
CC(C)C[C@@H]1NC(=O)[C@@]23C(=O)N[C@@H](Cc4ccccc4)C2[C@H](C)[C@@]2(C)O[C@H]2C3/C=C/C/C=C\CNC(=O)CNC1=O (stereo not given in full)	0.201	0.97	-0.47	-0.288	-0.174	-0.572	-0.159 (inactive)	0.149	0.694	-0.624 (inactive)
O=C1C2C=CC(C(O)C3CCCCC3)N(n3cnnc3)C2C(=O)N1Cc1ccccc1 (stereo not given)	-0.916	0.379	-0.611	-0.453	-0.441	-0.37	-2.27 (inactive)	-0.0098	-1.04	0.714 (inactive)
[N-]=[N+]=Nc1ccccc1C[C@@]1(C(=O)NCc2ccccc2)N=C(c2ccc(OCCCO)cc2)O[C@@H]1c1ccccc1N=[N+]=[N-]	-1.58	1.31	-0.83	-3	-4.36	0.728	-0.182 (inactive)	-1.23	-0.936	-0.996 (inactive)
O=C(NCC(O)CO)C1N=C(c2ccc(OCCCO)cc2)N(c2ccccc2)O1 (stereo not given)	-0.508	-0.293	0.285	1.22	-1.53	0.499	-0.761 (inactive)	-0.877	0.571	-0.0914 (inactive)
Cc1ccc(S[C@]2(C(=O)NCc3ccccc3)CC(=O)N(Cc3ccccc3C(F)(F)F)[C@@H]2c2ccc(CO)cc2)cc1	0.653	0.269	1.73	0.0811	1.36	0.779	0.311 (inactive)	-0.0337	-0.216	-1.35 (inactive)
O=C1N(CCS(=O)(=O)c2ccccc2)c2ccccc2C[C@]12N=C(c1ccc(OCCCO)cc1)O[C@@H]2c1ccccc1	-0.982	0.0009	0.207	-0.967	-2.48	-0.484	1.07 (inactive)	-0.687	-0.242	-1.37 (inactive)
CC(C)OC(=O)CC(=O)CC(O)c1cccc([N+](=O)[O-])c1 (stereo not given)	1.07	0.804	0.729	1.21	0.0484	-0.524	-0.718 (inactive)	0.193	-1.38	0.0126 (inactive)
CCCC[C@H]1OB(O)C[C@H]2C1=C(COc1ccccc1)C[C@H]1C(=O)C=CC(=O)[C@H]12	0.696	-0.0337	0.176	-3.27	-3.25	-1.59	-0.201 (inactive)	-0.431	-1.08	0.121 (inactive)
CN1C(=O)C2C(C1=O)C1C=C(CCCO)C2C(C2CC2)N1Cc1cccc(OC(F)(F)F)c1 (stereo not given)	-0.379	0.116	-0.814	-0.517	-0.781	0.217	-0.423 (inactive)	-0.00892	0.389	-0.0655 (inactive)
CN(C)c1ccc(C(O)C2C=CC3C(=O)N(Cc4ccccc4)C(=O)C3N2n2cnnc2)cc1 (stereo not given)	0.566	-0.179	2.13	0.0017	1.4	0.0219	0.522 (inactive)	-0.203	1.23	-1.04 (inactive)
COc1cc(CO)cc(I)c1O[C@H]1C=C(C(=O)NCCO)C[C@@H]2O[C@H]12	-0.42	0.254	-0.697	0.264	-3.2	-0.873	-0.389 (inactive)	-0.443	-0.52	-1.41 (inactive)
